# Data as given in the supplement of paper PMC8975748.
# Counter-ions that a name gives are not always drawn. ± gives the standard deviation of the averaged measurements.
# How the values were obtained:
# [1] = tested on: Saccharomyces cerevisiae BY4741 SeMeCo community; test: mean cell size (pixel area) (pixels); higher = larger cells; conditions: 10 µM; 24 h; SM minimal medium
# How it was run: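 Mean cell pixel area per well was measured in a four-plasmid fluorescent community of Saccharomyces cerevisiae BY4741, where every plasmid complements one auxotrophy and carries a fluorescent marker. Cells from an overnight preculture at OD600 = 1.0 were diluted to OD600 = 0.3 and dispensed at 70 µl into 384-well plates acoustically predosed with drug to a final 10 µM in SM medium. Incubation lasted 24 h, followed by paraformaldehyde fixation, automated confocal imaging and analysis in Harmony. Reported figures are averaged over 3 replicates. Same SeMeCo high-content imaging drug screen: Selleck FDA-approved drugs at 10 µM, 24 h in SM medium, 384-well plates, 3 replicates.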
# [2] = tested on: Saccharomyces cerevisiae BY4741 SeMeCo community; test: z-score of prototroph abundance vs DMSO median; higher = larger share of this subpopulation than in DMSO controls; conditions: 10 µM; 24 h; SM minimal medium; subpopulation (auxotrophy): Prototroph
# How it was run: (§1)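 Four plasmids, each restoring a single auxotrophy and encoding a distinct fluorescent protein, were carried by a Saccharomyces cerevisiae BY4741 community. After overnight growth to OD600 1.0 and dilution to 0.3, 70 µl per well was grown for 24 h in minimal SM medium on 384-well plates acoustically predosed with library drugs at 10 µM final. Following paraformaldehyde fixation, automated confocal microscopy was used, with single-auxotroph fluorescent strains defining thresholds and autofluorescence correction. Subpopulation abundance was then scored as a z-score against the vehicle-well median.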
# [3] = tested on: Saccharomyces cerevisiae BY4741 SeMeCo community; test: z-score of subpopulation abundance vs DMSO median, subpopulation auxotrophic for M; higher = larger share of this subpopulation than in DMSO controls; conditions: 10 µM; 24 h; SM minimal medium; subpopulation (auxotrophy): M
# How it was run: as §1
# [4] = tested on: Saccharomyces cerevisiae BY4741 SeMeCo community; test: z-score of subpopulation abundance vs DMSO median, subpopulation auxotrophic for L; higher = larger share of this subpopulation than in DMSO controls; conditions: 10 µM; 24 h; SM minimal medium; subpopulation (auxotrophy): L
# How it was run: as §1
# [5] = tested on: Saccharomyces cerevisiae BY4741 SeMeCo community; test: z-score of subpopulation abundance vs DMSO median, subpopulation auxotrophic for H; higher = larger share of this subpopulation than in DMSO controls; conditions: 10 µM; 24 h; SM minimal medium; subpopulation (auxotrophy): H
# How it was run: as §1
# [6] = tested on: Saccharomyces cerevisiae BY4741 SeMeCo community; test: z-score of subpopulation abundance vs DMSO median, subpopulation auxotrophic for LU; higher = larger share of this subpopulation than in DMSO controls; conditions: 10 µM; 24 h; SM minimal medium; subpopulation (auxotrophy): LU
# How it was run: as §1
# [7] = tested on: Saccharomyces cerevisiae BY4741 SeMeCo community; test: z-score of subpopulation abundance vs DMSO median, subpopulation auxotrophic for LM; higher = larger share of this subpopulation than in DMSO controls; conditions: 10 µM; 24 h; SM minimal medium; subpopulation (auxotrophy): LM
# How it was run: as §1
# [8] = tested on: Saccharomyces cerevisiae BY4741 SeMeCo community; test: z-score of subpopulation abundance vs DMSO median, subpopulation auxotrophic for HM; higher = larger share of this subpopulation than in DMSO controls; conditions: 10 µM; 24 h; SM minimal medium; subpopulation (auxotrophy): HM
# How it was run: as §1
# [9] = tested on: Saccharomyces cerevisiae BY4741 SeMeCo community; test: z-score of subpopulation abundance vs DMSO median, subpopulation auxotrophic for HU; higher = larger share of this subpopulation than in DMSO controls; conditions: 10 µM; 24 h; SM minimal medium; subpopulation (auxotrophy): HU
# How it was run: as §1
# [10] = tested on: Saccharomyces cerevisiae BY4741 SeMeCo community; test: z-score of subpopulation abundance vs DMSO median, subpopulation auxotrophic for UM; higher = larger share of this subpopulation than in DMSO controls; conditions: 10 µM; 24 h; SM minimal medium; subpopulation (auxotrophy): UM
# How it was run: as §1
# [11] = tested on: Saccharomyces cerevisiae BY4741 SeMeCo community; test: z-score of subpopulation abundance vs DMSO median, subpopulation auxotrophic for HL; higher = larger share of this subpopulation than in DMSO controls; conditions: 10 µM; 24 h; SM minimal medium; subpopulation (auxotrophy): HL
# How it was run: as §1
# [12] = tested on: Saccharomyces cerevisiae BY4741 SeMeCo community; test: z-score of subpopulation abundance vs DMSO median, subpopulation auxotrophic for HLU; higher = larger share of this subpopulation than in DMSO controls; conditions: 10 µM; 24 h; SM minimal medium; subpopulation (auxotrophy): HLU
# How it was run: as §1
# [13] = tested on: Saccharomyces cerevisiae BY4741 SeMeCo community; test: z-score of subpopulation abundance vs DMSO median, subpopulation auxotrophic for HUM; higher = larger share of this subpopulation than in DMSO controls; conditions: 10 µM; 24 h; SM minimal medium; subpopulation (auxotrophy): HUM
# How it was run: as §1
# [14] = tested on: Saccharomyces cerevisiae BY4741 SeMeCo community; test: z-score of subpopulation abundance vs DMSO median, subpopulation auxotrophic for LUM; higher = larger share of this subpopulation than in DMSO controls; conditions: 10 µM; 24 h; SM minimal medium; subpopulation (auxotrophy): LUM
# How it was run: as §1
# [15] = tested on: Saccharomyces cerevisiae BY4741 SeMeCo community; test: z-score of subpopulation abundance vs DMSO median, subpopulation auxotrophic for HLUM; higher = larger share of this subpopulation than in DMSO controls; conditions: 10 µM; 24 h; SM minimal medium; subpopulation (auxotrophy): HLUM
# How it was run: as §1
# [16] = tested on: Saccharomyces cerevisiae BY4741 SeMeCo community; test: z-score of subpopulation abundance vs DMSO median, subpopulation auxotrophic for U; higher = larger share of this subpopulation than in DMSO controls; conditions: 10 µM; 24 h; SM minimal medium; subpopulation (auxotrophy): U
# How it was run: as §1
Structure (SMILES),mean cell size [1],z-score of prototroph abundance [2],z-score of subpopulation abundance [3],z-score of subpopulation abundance [4],z-score of subpopulation abundance [5],z-score of subpopulation abundance [6],z-score of subpopulation abundance [7],z-score of subpopulation abundance [8],z-score of subpopulation abundance [9],z-score of subpopulation abundance [10],z-score of subpopulation abundance [11],z-score of subpopulation abundance [12],z-score of subpopulation abundance [13],z-score of subpopulation abundance [14],z-score of subpopulation abundance [15],z-score of subpopulation abundance [16]
CN(CCOc1ccc(NS(C)(=O)=O)cc1)CCc1ccc(NS(C)(=O)=O)cc1 [Dofetilide],12.4 ± 0.18,0.39,-0.18,-0.53,-0.68,0.5,0.47,-0.88,0.18,0.1,-0.22,-0.23,0.21,-0.27,-0.1,
CCN(CC)CCNC(=O)c1cc(S(C)(=O)=O)ccc1OC [Tiapride Hydrochloride],12.36 ± 0.12,-1.37,0.16,0.96,0.23,1.17,0.55,0.84,0.47,0.43,0.93,0.72,0.14,0.9,2.52,0.29
O=C(O)Cc1ccccc1Nc1c(Cl)cccc1Cl [Diclofenac acid],12.5 ± 0.047,1.03,0.23,0.08,-1.45,-0.18,0,0.14,,-0.58,-0.51,0.15,-1.34,,-0.07,-0.61
CN[C@@H]1[C@@H](O[C@H]2O[C@H](CO)[C@@H](N)[C@H](O)[C@H]2O)OC2C[C@@H](N)[C@@H](O[C@H]3[C@H](O)[C@@H](O)[C@H](N)C[C@@H]3N)OC2[C@@H]1O (stereo partly specified) [Apramycin Sulfate],12 ± 0.25,-0.43,-0.24,-0.01,-0.41,0.41,0.1,0.03,-0.09,0.56,0.24,0.36,0.37,0.97,1.47,0.87
Nc1ccc(C(=O)O)c(O)c1 [4-Aminosalicylic acid],12 ± 0.19,2.23,1.33,0.78,-0.01,-3.37,0.62,0.06,-3.39,-2.19,0.08,-0.27,-1.3,-1.15,-0.18,-3.36
Cc1ccsc1/C=C/C1=NCCCN1C [Morantel tartrate],12.28 ± 0.098,,0.85,-1.36,-1.74,0.13,-0.48,-0.19,,0.1,,-0.25,-0.08,-0.24,-0.47,0.23
O=C(O)c1cn(-c2ccc(F)cc2)c2cc(N3CCNCC3)c(F)cc2c1=O [Sarafloxacin HCl],12.2 ± 0.18,,-0.64,-0.74,-0.42,-0.05,0.08,-0.52,0.4,,-0.42,-0.35,0.61,0.54,-0.29,
Cc1cccc(N(C)C(=S)Oc2ccc3ccccc3c2)c1 [Tolnaftate],12.3 ± 0.27,0.3,-0.22,-0.24,-1.13,-0.35,-0.04,-0.59,-0.22,-0.08,,-0.38,-0.16,-0.11,-1.09,-0.32
N[C@@H]1CN(c2c(F)cc3c(=O)c(C(=O)O)cn([C@@H]4C[C@@H]4F)c3c2Cl)CC12CC2 [Sitafloxacin Hydrate],12.2 ± 0.062,-1.39,0.3,0.29,0.2,0.44,0.69,,1.54,1.53,0.18,0.03,0.81,0.98,-0.03,1.07
CC/C(=C(\c1ccccc1)c1ccc(OCCN(C)C)cc1)c1ccccc1 [Tamoxifen],,-0.91,0.18,0.96,1.57,0.89,1.82,,,0.21,0.95,0.93,0.85,0.23,0.09,-0.18
CCOC(=O)OC(C)OC1=C(C(=O)Nc2ccccn2)N(C)S(=O)(=O)c2ccccc21 (stereo unspecified) [Ampiroxicam],12.3 ± 0.37,0.81,0,-0.1,,-0.67,0.15,-0.5,-0.62,,-0.64,-0.83,,-0.42,-0.78,-0.79
CCC(C)(C)c1ccc(CC(C)CN2C[C@@H](C)O[C@@H](C)C2)cc1 (stereo partly specified) [Amorolfine HCl],12 ± 0.35,-9.52,9.64,-4.45,8.59,-0.63,-0.63,,5.04,10,1.91,2.33,6,3.94,5.77,
COc1cccc2c1C(=O)c1c(O)c3c(c(O)c1C2=O)CC(O)(C(=O)CO)CC3OC1CC(N)C(O)C(C)O1 (stereo unspecified) [Doxorubicin (Adriamycin) HCl],,,-6.37,0.99,4.08,8.06,-0.36,-2.19,8.36,0.38,2.67,12.3,2.39,4.19,12.9,4.2
CC(=O)[C@H]1CC[C@H]2[C@@H]3CCC4=CC(=O)CC[C@]4(C)[C@H]3CC[C@]12C [Progesterone],,,0.64,-1.51,-1.35,-1.24,,,-0.6,0.01,-0.85,-1.13,-0.62,-0.61,-1,-0.24
CC[C@@H]1/C=C(\C)C[C@H](C)C[C@H](OC)[C@H]2O[C@@](O)(C(=O)C(=O)N3CCCC[C@H]3C(=O)O[C@H](/C(C)=C/[C@@H]3CC[C@@H](O)[C@H](OC)C3)[C@H](C)[C@@H](O)CC1=O)[C@H](C)C[C@@H]2OC [Ascomycin (FK520)],11.8 ± 0.18,,1.34,0.1,,-0.23,1.39,1.4,1.75,0.63,2.56,2.5,2.57,,,-0.06
